Measured values as given in PubChem BioAssay (NCATS).
A number with no mark means an inactive call. Unless noted, the call rests on the fitted dose curve; in most records, active means well fitted curve in either direction with a large enough effect (not every such curve was filed as active); inconclusive means small, poorly fitted or top-dose-only effect, or another doubt; inactive means flat fitted curve, though single readings scatter. Inconclusive results are not listed.

These compounds were tested against Glucocorticoid receptor (Homo sapiens) (UniProt P04150) (assay: GR-EFC Redistribution (AID 451; calls by dose curve; further: potency means the concentration at half of the fitted maximal effect)). Details: CHO-K1 GR-EFC translocation, beta-gal luminescence, 2 h.
Sequence of Glucocorticoid receptor (Homo sapiens) (P04150 whole entry, looked up, the tested form may be a part): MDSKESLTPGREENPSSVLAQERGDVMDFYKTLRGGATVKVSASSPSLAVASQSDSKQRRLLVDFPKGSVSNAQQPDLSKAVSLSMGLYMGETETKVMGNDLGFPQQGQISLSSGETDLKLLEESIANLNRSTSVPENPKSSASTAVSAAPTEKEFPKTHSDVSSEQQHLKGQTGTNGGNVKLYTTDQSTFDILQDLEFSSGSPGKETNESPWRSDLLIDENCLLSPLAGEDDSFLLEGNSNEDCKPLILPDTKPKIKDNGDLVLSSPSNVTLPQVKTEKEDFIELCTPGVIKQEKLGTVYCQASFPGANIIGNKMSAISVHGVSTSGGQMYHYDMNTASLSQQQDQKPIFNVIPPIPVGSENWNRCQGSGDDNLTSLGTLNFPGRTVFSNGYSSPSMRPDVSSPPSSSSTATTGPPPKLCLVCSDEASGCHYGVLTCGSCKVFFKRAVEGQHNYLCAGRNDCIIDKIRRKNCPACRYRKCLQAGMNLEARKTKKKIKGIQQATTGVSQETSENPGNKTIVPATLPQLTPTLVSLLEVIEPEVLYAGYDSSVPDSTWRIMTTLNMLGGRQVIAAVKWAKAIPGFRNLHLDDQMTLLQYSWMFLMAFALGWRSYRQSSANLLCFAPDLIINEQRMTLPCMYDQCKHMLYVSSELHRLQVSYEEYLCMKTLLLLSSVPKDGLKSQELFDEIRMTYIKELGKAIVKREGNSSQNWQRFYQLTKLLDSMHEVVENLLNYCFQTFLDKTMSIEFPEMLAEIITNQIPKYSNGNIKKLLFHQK
Summary of the method: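 CHO-K1 cells expressing nuclear EA and GR-ED fragments of b-gal; compounds titrated up to 46 uM final, 2 h at 37 C. GR nuclear translocation read as complemented b-gal luminescence after 1 h RT detection.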

Row | Structure (SMILES) | Potency
1 | Cc1nc2cnc(N3CCOCC3)nc2n(C[C@H]2CCCO2)c1=O | > 46 µM
2 | CN(C)Cc1ccccc1-c1nc(NCc2cccs2)c2ccccc2n1 | > 46 µM
3 | CN(C)c1ncc2nc(-c3ccccc3)c(=O)n(-c3ccccc3)c2n1 | > 46 µM
4 | N#Cc1cccc(-c2nc3cnc(N4CCOCC4)nc3n(C[C@H]3CCCO3)c2=O)c1 | > 46 µM
5 | COc1ccc(-c2nc3cnc(Nc4cccc(OC)c4)nc3n(C3CC3)c2=O)cc1 | > 46 µM
6 | CN(C)c1ncc2nc(-c3cn(C)c4ccccc34)c(=O)n(C[C@H]3CCCO3)c2n1 | > 46 µM
7 | CN(C)c1ccc(-c2cc(Nc3ccc(F)cc3)ncn2)cc1 | > 46 µM
8 | COc1ncc2nc(C)c(=O)n(C3CC3)c2n1 | > 46 µM
9 | CN(C)Cc1ccccc1-c1cc(N(C)Cc2ccco2)ncn1 | > 46 µM
10 | CN(Cc1ccco1)c1ncncc1-c1ccccc1Cl | > 46 µM
11 | CN1CCN(c2ncc3ncc(=O)n(C[C@H]4CCCO4)c3n2)CC1 | > 46 µM
12 | CN1CCN(c2ncc3nc(-c4cc(F)cc(F)c4)c(=O)n(C4CC4)c3n2)CC1 | > 46 µM
13 | CN(Cc1ccco1)c1ncncc1-c1ccoc1 | > 46 µM
14 | CCNc1ncc2nc(-c3cn(C)c4ccccc34)c(=O)n(Cc3cccc(OC)c3)c2n1 | > 46 µM
15 | c1ccc(Nc2cc(-c3ccoc3)ncn2)cc1 | > 46 µM
16 | Cn1c(=O)c(-c2cccs2)nc2cnc(OCc3ccccc3)nc21 | > 46 µM
17 | FC(F)(F)c1ccccc1-c1cc(NCc2ccccc2)ncn1 | > 46 µM
18 | Cc1nc2cnc(N(C)C)nc2n(C[C@H]2CCCO2)c1=O | > 46 µM
19 | O=c1c(CCc2ccccc2)nc2cnc(N3CCOCC3)nc2n1Cc1cccs1 | > 46 µM

Row | Structure (SMILES) | Potency
20 | Cn1c(=O)c(-c2cc(F)cc(F)c2)nc2cnc(N3CCOCC3)nc21 | > 46 µM
21 | Cc1ccccc1-c1cc(N(C)C)ncn1 | > 46 µM
22 | CCNc1ncc2ncc(=O)n(C3CC3)c2n1 | > 46 µM
23 | COCCn1c(=O)c(-c2cc(F)cc(F)c2)nc2cnc(N3CCOCC3)nc21 | > 46 µM
24 | O=c1c(-c2ccc(F)cc2)nc2cnc(N3CCNCC3)nc2n1Cc1ccc(F)cc1 | > 46 µM
25 | COc1ncc2nc(-c3ccc(F)cc3)c(=O)n(C3CC3)c2n1 | > 46 µM
26 | COc1ccc(-n2c(=O)c(-c3cccs3)nc3cnc(N(C)C)nc32)cc1 | > 46 µM
27 | Fc1ccc(Nc2ncncc2-c2ccccc2C(F)(F)F)cc1 | > 46 µM
28 | CN(C)c1ncnc2ccc(-c3cccnc3)cc12 | > 46 µM
29 | Cc1noc(C)c1-c1ccc2ncnc(N(C)C)c2c1 | > 46 µM
30 | Cn1c(=O)c(-c2ccc(Cl)cc2)nc2cnc(Nc3ccccc3)nc21 | > 46 µM
31 | CN1CCN(c2ncc3nc(-c4ccc(Cl)cc4)c(=O)n(Cc4cccs4)c3n2)CC1 | > 46 µM
32 | CN1CCN(c2cc(-c3ccoc3)ncn2)CC1 | > 46 µM
33 | COCCNc1nc(-c2ccccc2OC)nc2ccccc12 | > 46 µM
34 | CN(Cc1ccco1)c1ncncc1-c1cccc(C#N)c1 | > 46 µM
35 | Cc1nc2cnc(N3CCN(C)CC3)nc2n(CCC#N)c1=O | > 46 µM
36 | COc1ccc(Oc2ncc3nc(C)c(=O)n(Cc4cccc(OC)c4)c3n2)cc1 | > 46 µM
37 | COCCn1c(=O)c(-c2ccc(Cl)cc2)nc2cnc(Oc3cccc(Cl)c3)nc21 | > 46 µM

The compounds below were run against Mitogen-activated protein kinase 10 (Mus musculus) (UniProt Q61831) (assay: JNK3 AlphaScreen Assay (AID 530;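 further: kinase came from lysate of stimulated human HepG2 cells; signal reports phosphorylation of biotinylated GST-cJun 1-79 at Ser73 with 10 µM ATP; on the % scale 0 is the no-effect control and ±100 the full control effect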)). Details: JNK3 lysate, c-Jun phosphorylation; series mostly up to 57.1 µM; activity change, negative = inhibition: at the top concentration.
Summary of the method: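 HepG2 lysate (IL-1b/TNFa pre-activated) + biotin-GST-cJun 1-79 + anti-pSer73 cJun; cpd titration, 15 min RT; ATP 10 uM start; Tris pH 7.6, MgCl2, DTT, vanadate; beads in EDTA buffer; AlphaScreen.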

Row | Structure (SMILES) | activity change, negative = inhibition
38 | Cc1nc2cnc(N3CCOCC3)nc2n(C[C@H]2CCCO2)c1=O | -11.6%
39 | CN(C)Cc1ccccc1-c1nc(NCc2cccs2)c2ccccc2n1 | -1.13%
40 | CN(C)c1ncc2nc(-c3ccccc3)c(=O)n(-c3ccccc3)c2n1 | 24.1%
41 | N#Cc1cccc(-c2nc3cnc(N4CCOCC4)nc3n(C[C@H]3CCCO3)c2=O)c1 | 3.61%
42 | COc1ccc(-c2nc3cnc(Nc4cccc(OC)c4)nc3n(C3CC3)c2=O)cc1 | 0.774%
43 | CN(C)c1ncc2nc(-c3cn(C)c4ccccc34)c(=O)n(C[C@H]3CCCO3)c2n1 | 14.4%
44 | CN(C)c1ncc2nc(-c3ccc(F)cc3)c(=O)n(C[C@H]3CCCO3)c2n1 | 10.8%
45 | CN(C)c1ccc(-c2cc(Nc3ccc(F)cc3)ncn2)cc1 | -16.1%
46 | COc1ncc2nc(C)c(=O)n(C3CC3)c2n1 | -4.72%
47 | CN(C)Cc1ccccc1-c1cc(N(C)Cc2ccco2)ncn1 | 2.77%
48 | CN(Cc1ccco1)c1ncncc1-c1ccccc1Cl | -2.64%
49 | CN1CCN(c2ncc3ncc(=O)n(C[C@H]4CCCO4)c3n2)CC1 | -6.3%
50 | CN1CCN(c2ncc3nc(-c4cc(F)cc(F)c4)c(=O)n(C4CC4)c3n2)CC1 | -0.258%
51 | COCCn1c(=O)c(C)nc2cnc(Oc3ccc(OC)cc3)nc21 | -0.0338%
52 | CN(Cc1ccco1)c1ncncc1-c1ccoc1 | -6.8%
53 | CCNc1ncc2nc(-c3cn(C)c4ccccc34)c(=O)n(Cc3cccc(OC)c3)c2n1 | 16.3%
54 | c1ccc(Nc2cc(-c3ccoc3)ncn2)cc1 | -21.6%
55 | Cn1c(=O)c(-c2cccs2)nc2cnc(OCc3ccccc3)nc21 | 5.04%
56 | FC(F)(F)c1ccccc1-c1cc(NCc2ccccc2)ncn1 | 12.9%
57 | Cc1nc2cnc(N(C)C)nc2n(C[C@H]2CCCO2)c1=O | -7.37%

Row | Structure (SMILES) | activity change, negative = inhibition
58 | O=c1c(CCc2ccccc2)nc2cnc(N3CCOCC3)nc2n1Cc1cccs1 | -0.333%
59 | Cn1c(=O)c(-c2cc(F)cc(F)c2)nc2cnc(N3CCOCC3)nc21 | 1.49%
60 | O=c1cnc2cnc(N3CCOCC3)nc2n1CCc1ccccc1 | 2.05%
61 | Cc1ccccc1-c1cc(N(C)C)ncn1 | 6.8%
62 | CCNc1ncc2ncc(=O)n(C3CC3)c2n1 | -11.9%
63 | COCCn1c(=O)c(-c2cc(F)cc(F)c2)nc2cnc(N3CCOCC3)nc21 | 4.67%
64 | O=c1c(-c2ccc(F)cc2)nc2cnc(N3CCNCC3)nc2n1Cc1ccc(F)cc1 | 28.4%
65 | COc1ncc2nc(-c3ccc(F)cc3)c(=O)n(C3CC3)c2n1 | 1.04%
66 | COc1ccc(-n2c(=O)c(-c3cccs3)nc3cnc(N(C)C)nc32)cc1 | -2.77%
67 | Fc1ccc(Nc2ncncc2-c2ccccc2C(F)(F)F)cc1 | -3.2%
68 | CN(C)c1ncnc2ccc(-c3cccnc3)cc12 | -13.8%
69 | Cc1noc(C)c1-c1ccc2ncnc(N(C)C)c2c1 | 2.61%
70 | Cn1c(=O)c(-c2ccc(Cl)cc2)nc2cnc(Nc3ccccc3)nc21 | -10.3%
71 | CN1CCN(c2cc(-c3ccoc3)ncn2)CC1 | -2.52%
72 | COCCNc1nc(-c2ccccc2OC)nc2ccccc12 | -5.03%
73 | CN(Cc1ccco1)c1ncncc1-c1cccc(C#N)c1 | 2.82%
74 | Cc1nc2cnc(N3CCN(C)CC3)nc2n(CCC#N)c1=O | -6.02%
75 | COc1ccc(Oc2ncc3nc(C)c(=O)n(Cc4cccc(OC)c4)c3n2)cc1 | 2.84%
76 | COCCn1c(=O)c(-c2ccc(Cl)cc2)nc2cnc(Oc3cccc(Cl)c3)nc21 | -11.3%
